Laboratory results: the supplement of paper PMC6555819

Assays:
Assay in all cases: PBM binding z-score (relative to random genomic background probes); higher = stronger binding; sequences stand for … in GC…GCGATTGACAGCGTAGAATGAAGG
[1] = tested on: FXR:RXRa (NR concentration 270 nM, RXRa partner concentration 90 nM)
Method in brief: (§1)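 Random background probes are the reference for binding z-scores. These scores derive from regression-normalized fluorescence on custom Agilent 4×180K protein-binding microarrays incubated 1 h with ligand-free nuclear receptor dimers. Binding was detected with antibodies against each partner (one per run).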

[2] = tested on: LXRa:RXRa (NR concentration 270 nM, RXRa partner concentration 90 nM)
Method in brief: as §1

[3] = tested on: LXRa homodimer (NR concentration 270 nM)
Method in brief: as §1

[4] = tested on: LXRb:RXRa (NR concentration 270 nM, RXRa partner concentration 90 nM)
Method in brief: as §1

[5] = tested on: LXRb homodimer (NR concentration 270 nM)
Method in brief: as §1

[6] = tested on: PPARa:RXRa (NR concentration 270 nM, RXRa partner concentration 90 nM)
Method in brief: as §1

[7] = tested on: PPARg:RXRa (NR concentration 180 nM, RXRa partner concentration 90 nM)
Method in brief: as §1

[8] = tested on: PPARg:RXRa 270nM:90nM, anti-RXR (NR concentration 270 nM, RXRa partner concentration 90 nM)
Method in brief: as §1

[9] = tested on: PPARg:RXRa 30nM:10nM, anti-RXR (NR concentration 30 nM, RXRa partner concentration 10 nM)
Method in brief: as §1

[10] = tested on: PPARg:RXRa 90nM:30nM, anti-RXR (NR concentration 90 nM, RXRa partner concentration 30 nM)
Method in brief: as §1

[11] = tested on: PPARg:RXRa DBDmut IVT, anti-RXR (DBD mutation: RXRa K156A/R161A, NR concentration 270 nM, RXRa partner concentration 90 nM)
Method in brief: as §1

[12] = tested on: PPARg:RXRa IVT, anti-PPARg (NR concentration 270 nM, RXRa partner concentration 90 nM)
Method in brief: as §1

[13] = tested on: PPARg DBDmut:RXRa IVT, anti-PPARg (DBD mutation: PPARg1 K132A/R137A, NR concentration 270 nM, RXRa partner concentration 90 nM)
Method in brief: as §1

[14] = tested on: PPARg DBDmut IVT, anti-PPARg (DBD mutation: PPARg1 K132A/R137A, NR concentration 270 nM)
Method in brief: as §1

[15] = tested on: PPARg homodimer (NR concentration 180 nM)
Method in brief: as §1

[16] = tested on: PXR:RXRa (NR concentration 270 nM, RXRa partner concentration 90 nM)
Method in brief: as §1

[17] = tested on: PXR homodimer (NR concentration 270 nM)
Method in brief: as §1

[18] = tested on: RARa:RXR (NR concentration 270 nM, RXRa partner concentration 90 nM)
Method in brief: as §1

[19] = tested on: RARa homodimer (NR concentration 270 nM)
Method in brief: as §1

[20] = tested on: RARb:RXRa (NR concentration 270 nM, RXRa partner concentration 90 nM)
Method in brief: as §1

Sequence | PBM binding z-score [1] | PBM binding z-score [2] | PBM binding z-score [3] | PBM binding z-score [4] | PBM binding z-score [5] | PBM binding z-score [6] | PBM binding z-score [7] | PBM binding z-score [8] | PBM binding z-score [9] | PBM binding z-score [10] | PBM binding z-score [11] | PBM binding z-score [12] | PBM binding z-score [13] | PBM binding z-score [14] | PBM binding z-score [15] | PBM binding z-score [16] | PBM binding z-score [17] | PBM binding z-score [18] | PBM binding z-score [19] | PBM binding z-score [20]
TCGAGGAGGTTAGGGGCATTCAGAATGGCGTCGA | 1.12 | 0.91 | -0.0426 | 1.71 | 0.134 | 1.94 | 0.354 | 1.08 | 1.19 | 1.09 | 1.17 | 0.304 | -0.348 | -0.472 | 1.01 | 1.03 | 0.679 | 0.889 | 0.232 | 1.62
TCGAGCAGGTTAGGGGCATTCAGAATGGCGTCGA | 0.0413 | 0.102 | -0.285 | 0.523 | -0.591 | 0.89 | -0.117 | 0.183 | 0.0683 | 0.228 | 0.212 | -0.145 | -1.03 | -1.48 | 0.0489 | 0.241 | -0.0165 | 0.385 | -0.605 | 1.11
GGAACGAGGGCAGAGTTGATAGCATCTGTCGACG | -0.283 | -0.148 | -0.653 | -0.244 | -0.788 | 2.39 | 4.04 | 5.15 | 3.38 | 4.85 | 2.1 | 2.85 | 0.19 | -0.602 | 0.635 | -0.0229 | -0.145 | -0.365 | -0.977 | 1.68
CCTCGGAGGATAGAAGGTCAGAGCTGTCCGCTTT | 1 | 1.57 | 0.218 | 1.21 | -0.745 | 1.83 | -0.0434 | 1.26 | -0.528 | 0.571 | 0.306 | 0.12 | -1.89 | -1.62 | 1.56 | 1.38 | -0.0463 | 1.82 | 0.234 | 2.29
AGAATGAGGTTACCAAAGATCAGGCAAACGCTTG | 1.67 | 5.94 | -0.392 | 3.24 | -0.531 | 3.41 | 2.77 | 2.57 | 0.868 | 1.84 | 3.6 | 3.49 | 0.423 | 0.272 | 0.661 | 1.24 | -0.362 | 2.11 | -0.358 | 2
TGAATGAGGTTATAACATCAGGGAACGTTGCAAA | 1.52 | 1.46 | -0.281 | 1.2 | -0.639 | 2.52 | 1.12 | 1.54 | 0.946 | 1.41 | 0.822 | 1.57 | 1.79 | 0.499 | 0.614 | 0.813 | -0.514 | 1.4 | 0.248 | 1.04
AGAACGAGGGTACGCTGAGTTGATAGCAGAGTAG | -0.315 | -0.553 | -0.621 | -0.739 | -0.968 | -0.00229 | 0.661 | -0.197 | -0.127 | -0.289 | 1.48 | 0.725 | 0.215 | 0.0529 | -0.458 | 0.223 | 0.15 | -0.0408 | -0.807 | 0.364
GCTATTAGTTGAAAGTGCAACCGAATGATTCTCG | 0.0358 | 0.479 | 0.0569 | 0.177 | 0.0186 | 1.33 | 1.28 | 2.92 | 1.24 | 2.72 | 0.238 | 0.262 | 0.449 | 0.384 | 0.768 | 0.683 | 0.384 | 0.526 | 0.153 | 0.775
CGAACTAGGTCAAGGACACTGAATCTCCGCACGC | 3.6 | 2.34 | 0.392 | 1.61 | -0.129 | 4.59 | 7.39 | 6.12 | 3.48 | 5.6 | 8.19 | 8.2 | 2.38 | 0.508 | 1.58 | 1.44 | 0.0266 | 1.97 | 0.291 | 4.04
GCTCGCAGGCCATTTGGGTCACTCAATGACGGGC | 0.079 | 0.0243 | -0.668 | 0.0952 | -1.06 | 1.29 | 0.381 | 0.415 | -0.625 | -0.441 | 1.09 | 1.56 | -1.82 | -1.26 | 0.213 | 0.621 | 0.71 | 0.492 | -0.566 | 1.72
CGAACGAGGGCATGAGTTGATGGCAAATGCCGAT | 0.483 | 0.315 | -0.503 | -0.235 | -0.92 | 1.4 | 1.24 | 1.34 | -0.207 | 0.832 | 3.03 | 2.23 | -0.341 | -0.685 | -0.031 | 0.243 | -0.209 | 0.201 | -1.03 | 1.99
GCCATTAGTTGAAAGGGCAACCGAATGATTCTCG | 0.121 | 0.648 | 0.0731 | 0.887 | -0.56 | 2.25 | 2.41 | 4.11 | 1.8 | 3.93 | 0.352 | 0.947 | 0.187 | -0.306 | 0.971 | 0.706 | 0.067 | 1.4 | -0.15 | 2.21
GCGACTGGGGCAAAGCAGGCTACCATAAGGTTGG | -0.319 | -0.696 | -0.699 | -0.682 | -0.971 | 0.527 | 0.941 | 0.966 | -0.413 | 0.272 | 4.44 | 3.34 | -0.239 | -0.307 | -0.349 | -0.574 | -0.689 | -0.126 | -1.27 | 0.579
CGAACTAGGTCATCCCGGACAGTGAATACATTGA | 4.18 | 2.56 | 0.912 | 2.09 | 0.361 | 4.71 | 7.36 | 6.47 | 3.85 | 6.17 | 7.94 | 8.33 | 3.25 | 4.44 | 4.1 | 1.56 | 0.96 | 2.24 | 1.88 | 3.69
